Source: PubChem BioAssay
Compounds with a hit are over-represented: about 0.4% of the library has one in this group of screens.
AID inhibitor – blocks human AID cytidine deaminase activity; AID 1347428; Potency, µM (titrated, usually from 115 µM), actives largely listed as inhibitors; 91,000 tested, 0.32% active; AID deamination FRET fluorescence, UDG-coupled, 4 h; also: nearly all actives have a fitted effect of over 25% in size
Target sequence (Q9GZX7 whole entry, looked up): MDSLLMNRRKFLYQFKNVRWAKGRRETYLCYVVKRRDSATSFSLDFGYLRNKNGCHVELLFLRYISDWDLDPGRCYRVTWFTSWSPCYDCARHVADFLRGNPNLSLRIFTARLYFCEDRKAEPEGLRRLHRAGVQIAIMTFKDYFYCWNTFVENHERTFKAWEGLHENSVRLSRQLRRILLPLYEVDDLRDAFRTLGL
UDG counter – UDG inhibition counter-screen; FRET deamination/UDG coupled assay, UDG read, 4 h; Potency, µM (doses to about 115 µM), for the others: top-dose activity change, negative = inhibition, hits mostly inhibitors; 91,000 tested, 0.14% active; also: nearly all actives have a fitted effect of over 65% in size
Numbers without * were called inactive; i = inactive; u = inconclusive; [ ] = another dose, or the depositor's remark. Calls follow the shape of the dose curve; as a rule, active = well fitted curve in the direction sought with a large enough effect; inconclusive = small, poorly fitted or top-dose-only effect, or another doubt; inactive = no such curve, though single readings can be large; an effect the other way counts as inactive or inconclusive. % is scaled to controls: 0 for no effect and ±100 for the full control effect; potency is read from the fitted curve at half-maximal effect.

SMILES	AID inhibitor	UDG counter
CCOc1ccc(NC(=O)CN(c2ccccc2OCC)S(=O)(=O)c2ccccc2)cc1	u	-9.2%[57.5 µM]
CCCCCCn1nc(C(=O)Nc2ccc(OC)c(NC(C)=O)c2)c2ccccc2c1=O	i	-4.7%
CC(SCc1ccccc1)C(=O)NCc1ccco1 (stereo unspecified)	i	2.7%
CCOc1ccccc1NC(=O)CSc1nc2ccccc2nc1N1CCOCC1	22.4µM*	u
COc1cccc(N2CCN(C(=O)CCS(=O)(=O)c3ccc4c(c3)CC(=O)N4C)CC2)c1	i	u
COc1ccc(C(C)=O)cc1CC(=O)Oc1cc(Cl)ccc1Cl	i	8.1%
COC(=O)/C=C(/SCc1ccccc1)c1ccccc1	i	2.5%
Cc1ccc(NC(=O)c2c(C)nc3sc(C(=O)Nc4ccc(F)cc4)c(N)c3c2-c2ccccc2Cl)c(C)c1	i	11.5%
CCc1ccc(OCCCSc2nc(-c3ccc(C(C)(C)C)cc3)nc3cc(=O)[nH]n23)cc1	79.4µM*	-22.2%
COc1ccccc1N1CCN(C(=O)c2cc3c(-c4ccccc4F)nn(C)c3s2)CC1	u	-13.4%
CCS(=O)(=O)c1nc(S(=O)(=O)c2ccc(C)cc2)c(NC2CCCC2)s1	i	-4.9%
O=C(O)c1cc(Nc2nc(-c3ccccc3)cs2)ccc1O	u	10.6%
COc1cccc(-c2nc(CS(=O)CC(=O)N3CCN(c4cccc(C(F)(F)F)c4)CC3)c(C)o2)c1 (stereo unspecified)	44.7µM*	-14.5%[57.5 µM]
Cc1ccc(S(=O)(=O)c2cn(C)c3cc(N4CCCC4)c(F)cc3c2=O)c(C)c1	i	3.4%
COc1ccccc1CN1CCC(CNC(=O)c2cnn(-c3ccc(Cl)cc3)c2C2CCN(C(=O)OC(C)(C)C)CC2)CC1	44.7µM*	u
Cn1nc(-c2ccc(N3CCOCC3)c(NC(=O)COc3ccccc3)c2)c2ccccc2c1=O	u	89.1µM*
COc1ccc(-c2nc(C(=O)N3CCN(c4ccc(C(C)=O)cc4)CC3)cs2)cc1OC	i	-12.7%
Cn1nc(-c2ccc(OCC(=O)N3CCOCC3)cc2)c2ccccc2c1=O	i	3.0%
CCCCN(CCCC)CC(O)Cn1cc(/C=C/C(=O)c2ccccc2)c2ccccc21 (stereo unspecified)	31.6µM*	-16.4%
CCn1cc(S(=O)(=O)c2ccc(C)cc2C)c(=O)c2cc(F)c(N3CCCC3)cc21	22.4µM*	u
COCCNC(=O)c1cc2c(Cl)nc3ccc(C)cc3c2s1	u	7.8%
CCOc1cc(C(=O)Nc2ccc(OC)cc2)nc2ccc(Cl)cc12	i	-1.1%
CC(NC(=O)NOCc1ccccc1)c1ccc(C#N)cc1 (stereo unspecified)	i	-3.5%
Cc1ccc(-c2nnc(Nc3ccc(Cl)c(Cl)c3)c3ccccc23)cc1S(=O)(=O)N(C)C	i	-16.0%
COc1cccc(NC(=O)Cn2c(=O)oc3cc(S(=O)(=O)N4CCCCC4)ccc32)c1	i	89.1µM*
SMILES	AID inhibitor	UDG counter
CCOc1ccccc1N1CC(c2nc3ccccc3n2CCCCOc2cc(C)ccc2C)CC1=O (stereo unspecified)	i	-9.6%
CCOC(=O)N1CCc2c(sc(NCc3ccc(N(C)C)cc3)c2C(=O)Nc2ccc(OC)cc2)C1	50.1µM*	-28.7%
COc1cccc(CNC(=O)c2ccc3c(=O)n4nc(Nc5ccccc5)sc4nc3c2)c1	i	-2.5%
CCOc1ccc(/C(O)=C2\C(=O)C(=O)NC2c2ccc(Cl)cc2)cc1 (stereo unspecified)	i	-6.7%
O=C(NCCc1c[nH]c2ccccc12)c1ccccn1	i	-6.8%
CCOc1ccccc1NC(=O)C(CC)Sc1nc2ncccc2[nH]1 (stereo unspecified)	i	-2.2%[57.5 µM]
Cc1ccc(NC(=O)Nc2nnc(N(C)Cc3ccccc3)s2)c(C)c1	i	-10.2%
CC1CCCCC1NC(=S)NCc1ccncc1 (stereo unspecified)	i	-10.3%
CCC(=O)Oc1c(Sc2ccc(Cl)cc2)c(C)nn1C(C)(C)C	i	79.4µM*
Cc1nc2nc(N(Cc3ccccc3)C(=O)c3ccco3)[nH]n2c(=O)c1Cc1ccccc1Cl	u	-0.4%
Cc1ccc(C)c(OCC(O)Cn2nc(C)c3ccccc3c2=O)c1 (stereo unspecified)	i	1.8%
O=C(O)c1ccc(Nc2nc(-c3ccc(Cl)cc3)cs2)cc1O	79.4µM*	25.8%
CCn1cc(C(=O)OCC(=O)Nc2cccc(C(C)=O)c2)c(=O)c2ccc(C)nc21	44.7µM*	-34.1%
C=CCc1ccccc1OCCSc1nc(-c2ccc(C(C)(C)C)cc2)nc2cc(=O)[nH]n12	u	-23.3%
COc1ccc(CNCCC(c2ccc(C)cc2)c2ccco2)cc1 (stereo unspecified)	i	-4.2%
CC1(C)CC(=O)C2=C(C1)N(Cc1ccccc1)C(C1CCCCC1)=NC2(C(F)(F)F)C(F)(F)F	i	5.0%
Cc1ccc(Cn2ccnc2SCC(=O)Nc2ccc3c(c2)OCCO3)cc1	i	-12.8%
Cc1c(C(=O)N(C)C)sc2c1c(=O)n(-c1ccc(F)cc1)c(=O)n2Cc1ccccc1C#N	i	89.1µM*
Clc1cccc(CSc2nc3ncccc3o2)c1	i	2.7%
Cc1nc2c(C(=O)NCc3ccccc3)c[nH]n2c(=O)c1Cc1ccccc1Cl	89.1µM*	-3.8%
NCCS(N)(=O)=O	i	9.5%
CCCN(CCC)CCNC(=O)c1cc2c(-c3ccc(Cl)cc3)nn(C)c2s1	u	-22.6%[57.5 µM]
COc1ccc(C(=O)NCC(c2cccnc2)N2CCc3ccccc32)cc1 (stereo unspecified)	100µM*	-14.6%
Clc1cccc(CSc2cccc3cccnc23)c1	25.1µM*	-2.8%
Cc1cc(-c2ccc(C)c(S(=O)(=O)N3CCCC(C)C3)c2)on1 (stereo unspecified)	25.1µM*	12.1%
SMILES	AID inhibitor	UDG counter
COc1ccc(-n2c(=O)c3c4c(sc3n(Cc3ccccc3C)c2=O)CCCC4)c(OC)c1	u	-18.9%
CCc1ccc(-n2c(=O)c3c(C)c(C(=O)N(C)C)sc3n(Cc3ccccc3F)c2=O)cc1	i	0.0%[57.5 µM]
Oc1ccc(N=Cc2ccccc2OCc2ccccc2)cc1	14.1µM*	u
CC(=O)N1CCc2c(sc3c2c(=O)n(-c2ccccc2Cl)c(=O)n3Cc2cccc(C)c2)C1	35.5µM*	u
CCOc1ccccc1NC(=O)C(C)Sc1nc(-c2ccccc2)c(C#N)c(=O)[nH]1 (stereo unspecified)	35.5µM*	7.3%
CCN(CC)CCNC(=O)c1ccc2c(=O)n3nc(Nc4ccccc4)sc3nc2c1	70.8µM*	-8.6%
CCCCCCCOC(=O)c1c(C)oc2ccc(NS(=O)(=O)c3cccs3)cc12	i	-9.6%
O=[N+]([O-])c1cccc(N/N=C/c2ccc3ncccc3c2)c1	i	-6.8%
O=C1/C(=C/c2ccc(F)c(Br)c2)Cc2ccccc21	i	-1.6%
COc1cc(CN(C(=S)NCC(=O)NCc2ccc(Cl)cc2)C2CCCC2)cc(OC)c1OC	i	-7.3%
CC(SC(=S)N(C)C)C(=O)NC(C)c1ccc(F)cc1 (stereo unspecified)	i	5.2%
COc1ccc2nc(Nc3nc(-c4ccccc4)cc(=O)[nH]3)nc(C)c2c1	i	-0.3%
CN=C(NC)NCc1ccc(C(=O)OC)cc1	i	2.2%
COc1ccc(-c2cc(C)no2)cc1S(=O)(=O)N1CCCC(C)C1 (stereo unspecified)	i	-9.4%
C=Cc1ccc(Cn2c(=O)n(-c3ccccc3C)c(=O)c3c4c(sc32)CN(C(C)=O)CC4)cc1	u	-17.6%
Cc1ccnc(Nc2nc(-c3ccc(F)c(C)c3)cs2)c1	i	-8.3%
